Screening results: PubChem, National Center for Advancing Translational Sciences (NCATS)
KB-V1 MDR tox: qHTS assay for MDR1-selective chemotherapeutics: Primary screen using the drug-selected MDR subline cells KB-V1 | KB-V1 MDR cells viability, CellTiter-Glo, 72 h | Potency, µM (doses to about 46.1 µM), hits mostly cytotoxic | AID 1347076, 2019 | 400,000 tested, 3.4% active; further: nearly all actives have a fitted effect of over 60% in size
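KB-V1, DMEM (no phenol red) + 10% FBS; cpd pin-transferred, titration series; 72 h, 37 degrees C; CellTiter-Glo, luminescence. Data normalized, curve-fit.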
DT40 TDP1 CPT: qHTS for Inhibitors of human tyrosyl-DNA phosphodiesterase 1 (TDP1): qHTS in cells in presence of CPT; chicken DT40 Tdp1-/-;hTDP1 cells + 20 nM CPT, ATP luminescence, 48 h; Potency, µM (doses to about 46.2 µM), inactives show at the top dose activity change, negative = growth inhibition, actives largely listed as inhibitors; 420,000 tested, 12% active; AID 686979, 2013; further: nearly all actives have a fitted effect of over 55% in size
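Chicken DT40 Tdp1-/- cells stably complemented with human TDP1 were seeded at 400 cells/well in medium containing 20 nM camptothecin, exposed to pin-transferred compounds, and grown at 37 °C for at least 48 hr. Viability was read as ATP luminescence.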
HT1080-NT tox: qHTS for induction of synthetic lethality in tumor cells producing 2HG: qHTS for the HT-1080-NT fibrosarcoma cell line; Potency, µM (series often up to 46.1 µM), for inactives: top-dose activity, negative = less viability, actives largely listed as cytotoxic; AID 686970, 2013; HT-1080-NT fibrosarcoma viability, CellTiter-Glo ATP luminescence, 48 h; 360,000 tested, 1.6% active;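 further: NT is the 2HG producing partner of a matched IDH1 knockdown line; 0% = DMSO-treated cells and -100% = media-only wells without cells; nearly all actives have a fitted effect of over 55% in size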
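Toxicity toward the 2HG-producing NT line was scored as %Activity, normalised to DMSO and no-cell wells, from CellTiter-Glo luminescence after 48 hours' treatment.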
HT1080 IDH1KD tx: qHTS for induction of synthetic lethality in tumor cells producing 2HG: qHTS for the HT-1080-IDH1KD cell line; HT-1080 IDH1 knockdown viability, ATP luminescence, 48 h; Potency, µM (titrated, usually from 46.1 µM), for inactives: at the highest dose activity, negative = toxicity, most hits filed as cytotoxic; 360,000 tested, 2% active; AID 686971, 2013;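 further: 0% = DMSO wells and -100% = cell-free medium wells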
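Assay cells: HT-1080 with IDH1 knockdown, 750 per well, RPMI/5% FBS. Exposure: 48 h at 37 °C following 2 h pre-incubation. Read: CellTiter-Glo luminescence; fitted concentration-response, curve class assigned.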
DT40 TDP1 no CPT: qHTS for Inhibitors of human tyrosyl-DNA phosphodiesterase 1 (TDP1): qHTS in cells in absence of CPT. DT40 Tdp1-/- hTDP1 cells, no CPT, ATP luminescence, 48 h. AID 686978, 2013. Potency, µM (series often up to 46.2 µM), for inactives: top-dose activity change, negative = growth inhibition, hits mostly inhibitors. 420,000 tested, 15% active; further: nearly all actives have a fitted effect of over 55% in size
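Stably hTDP1-transfected Tdp1-null chicken DT40 cells were treated with library compounds minus camptothecin and grown for at least 48 hr at 37 °C, after which cellular ATP was quantified by luminescence.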
KB-3-1 tox: qHTS assay for MDR1-selective chemotherapeutics: Primary screen using the parental adenocarcinoma cell KB-3-1. 400,000 tested, 1.4% active. Potency, µM (doses to about 46.1 µM), usual class: cytotoxic. AID 1347075, 2019. KB-3-1 viability, CellTiter-Glo ATP luminescence, 72 h; further: nearly all actives have a fitted effect of over 60% in size
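KB-3-1 parental drug-naive adenocarcinoma cells in DMEM/10% FBS, incubated 72 h at 37 C with pin-transferred compounds across a concentration series. Viability by CellTiter-Glo luminescence; concentration-response curves fitted after normalization.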
* hit, by the source's call; i = inactive; ? = inconclusive; nt = no result given; ! = a repeat was not active; [ ] = remark or other dose. Compounds with a hit are over-represented: about 19% of the library has one in this group of screens. The call rests on the fitted dose curve; in most records, active means well fitted curve in the direction sought with a large enough effect; inconclusive means small, poorly fitted or top-dose-only effect, or another doubt; inactive means no such curve, though single readings can be large; an effect the other way counts as inactive or inconclusive. Unless noted, on the % scale 0 is the no-effect control and ±100 the full control effect; potency means the concentration at half of the fitted maximal effect.

SMILES | KB-V1 MDR tox | DT40 TDP1 CPT | HT1080-NT tox | HT1080 IDH1KD tx | DT40 TDP1 no CPT | KB-3-1 tox
CC(=O)c1ccc2c(c1)N(CCCN(C)C)c1ccccc1S2 | ? | ? | ? | -78.2% | 8.05µM* | i
COC(=O)C1=C(c2cccc(Cl)c2)C[C@@H]2CC[C@H]1N2C(=O)N1CCCC1 | i | 8.2µM* | 0.0% | 1.2% | 7.31µM* | ?
CCn1cc(C(=O)N2CCOCC2)c2ccccc21 | i | -5.7% | 2.7% | -7.8% | 2.2% | ?
COc1ccc(CCN)cc1O | i | -24.9% | 15.0% | -0.3% | -20.5% | i
COc1cccc(Oc2coc3cc(OC(=O)N(C)C)ccc3c2=O)c1 | i | ? | 0.3% | -3.2% | ? | i
Cc1ccc(-c2nc3ncccc3o2)cc1NC(=O)c1cccc(OCC(C)C)c1 | i | -27.9% | nt | nt | ? | i
CCCCCCCSc1cc(OC)c(CCNC)cc1OC | 18.4µM* | ? | 23.1µM* | -11.1%[9.24 µM] | 14.6µM* | ?
CCCCCSc1cc(OC)c(CCNC)cc1OC | i | 16.4µM* | ? | 20.6µM* | 16.4µM* | i
Cc1cccc(N2C(=O)CSC23C(=O)N(CC(=O)Nc2cccc(Cl)c2)c2ccccc23)c1 (stereo unspecified) | i | 23.1µM* | nt | nt | 16.4µM* | ?
O=C(CC[N+](=O)[O-])OCC1OC(O)C(OC(=O)CC[N+](=O)[O-])[C@@H](OC(=O)CC[N+](=O)[O-])C1OC(=O)CC[N+](=O)[O-] (stereo partly specified) | nt | ? | nt | nt | 5.8µM* | nt
CCCCCn1c(=O)c(C(=O)Nc2ncccc2C)c(O)c2ccccc21 | 5.17µM* | ? | 18.4µM* | 20.6µM* | ? | i
CCCCCCCCN1C(=O)[C@H](CC(=O)NCCCC)C[C@@]2(C(=O)OCC)CCCC=C12 | 20.6µM* | 9.2µM* | ? | ? | 11.6µM* | ?
C[N+]1(CC2COC(c3ccco3)O2)CCCCC1 (stereo unspecified) | i | 0.9% | 16.4% | 12.2% | -2.5% | i
COc1cc2[nH]c(=O)n(-c3ccccc3)c(=O)c2cc1OC | i | -10.8% | 26.6% | 20.4% | 8.2% | i
CC1CN(C(=O)CCC(=O)N2CCC3(CC2)OCCO3)c2cc(Cl)ccc2O1 (stereo unspecified) | i | -28.8% | 1.0% | 12.0% | 3.9% | i
O=C1NC(=O)N(CCc2ccc(F)cc2)C(=O)/C1=C/c1cccs1 | i | 16.4µM* | ? | -26.9% | 16.4µM* | i
NC[C@@H](CC(=O)O)c1ccc(Cl)cc1 | nt | 12.5% | nt | nt | -0.6% | nt
CCOC(=O)/C(=N\Nc1ccccc1)N1CC1 | i | 5.3% | 4.1% | 10.0% | 1.6% | i
Cc1cnc(-n2c(=S)[nH]c3ccccc3c2=O)s1 | i | -5.2% | 1.8% | 4.8% | -21.2% | i
COC1=C(C)C(=O)C2=C(C1=O)C(CO)N1C(C#N)C3CC4C(C1C2N1CCOC41)N3C (stereo unspecified) | 0.581µM* | 0.0517µM* | -17.2% | 0.651µM* | 0.146µM* | ?
Cn1ccnc1P(=S)(c1nccn1C)c1nccn1C | i | 10.2% | 1.0% | 18.7% | 2.1% | i
COC(=O)C1=C(c2ccc(OC(F)(F)F)cc2)C[C@@H]2CC[C@H]1N2C(=O)NC1CCCCC1 | ? | ? | -3.5% | -11.5% | 16.4µM* | ?
CN(C)C1(CNC(=O)c2ccc(NS(=O)(=O)c3ccc(Cl)c(Cl)c3)cc2)CCCCC1 | i | ? | -11.1% | -15.0% | ? | i
O=C(C1CCN(S(=O)(=O)c2ccc(Br)s2)CC1)N1CCN(c2cccc(C(F)(F)F)c2)CC1 | ? | 23.1µM* | nt | nt | 6.51µM* | ?
COC(=O)C1=C(c2ccc(OCc3ccccc3)cc2)C[C@@H]2CC[C@H]1N2C | ? | 16.4µM* | -11.2% | -10.3% | 23.1µM* | i
SMILES | KB-V1 MDR tox | DT40 TDP1 CPT | HT1080-NT tox | HT1080 IDH1KD tx | DT40 TDP1 no CPT | KB-3-1 tox
C[C@H]1CCCC(=O)CCC/C=C/c2cc(O)cc(O)c2C(=O)O1 | 16.4µM* | -3.6% | 0.4% | 6.2% | ? | i
O=C(c1ccc(F)c([N+](=O)[O-])c1)N1CC2CC(C1)c1cccc(=O)n1C2 (stereo unspecified) | i | -26.9% | -9.8% | -8.5% | ? | i
O=C(CF)NC(Nc1cccc2cccnc12)C(Cl)(Cl)Cl (stereo unspecified) | i | ? | -5.1% | -9.8% | ? | i
CCOC(=O)C1(c2ccccc2)CCCN(C)CC1 (stereo unspecified) | nt | -25.3% | nt | nt | -6.3% | nt
COc1ccc(/C=C2/C(=O)N(Cc3ccco3)C(=O)N(C(C)C)C2=O)cc1 | i | -1.9% | -3.1% | 3.6% | -6.1% | i
COC(=O)c1cccc(NC(=O)c2ccc(S(=O)(=O)N(C)c3ccccc3OC)cc2)c1 | ? | 16.4µM* | -0.4% | -28.2% | 11.6µM* | i
CCN1C[C@]2(CO)CC[C@H](OC)[C@@]34C5C[C@H]6[C@H](OC)C5[C@](O)(C[C@H]6OC)[C@@](O)(C(OC)C23)[C@@H]14 (stereo partly specified) | i | 16.1% | 7.2% | 2.4% | 4.4% | i
CCCCCn1c(=O)c(C(=O)Nc2ccccc2Cl)c(O)c2ccccc21 | i | 5.17µM* | 0.9% | 3.0% | 5.17µM* | i
CC(C)c1ccc(C(=O)N2CCCC(c3cc(C(=O)Nc4ccccc4Cl)no3)C2)cc1 (stereo unspecified) | ? | 14.6µM* | 21.7% | 1.2% | 5.8µM* | 18.4µM*
COC(=O)C1(C(=O)OC)C[C@H](c2ccc(OC)cc2)N(Cc2ccccc2OC)[C@@H]1c1cccs1 | ? | 16.4µM* | 1.0% | -11.1% | 20.6µM* | ?
O=Nc1c(-c2ccccc2)n(O)[n+]([O-])c1-c1ccccc1 | i | ? | 9.1% | 8.4% | 20.6µM* | i
N/C(=N\[N+](=O)[O-])N1CCN(C(=O)c2ccccn2)CC1 | i | 11.4% | 15.9% | 12.7% | 1.9% | i
CN(CCCC(=O)c1cccnc1)N=O | nt | 0.4% | nt | nt | 4.2% | nt
CCCCCn1c(=O)c(C(=O)Nc2nc3ccccc3[nH]2)c(O)c2ccccc21 | ? | 2.91µM* | -2.7% | -6.7% | 5.17µM* | ?
